Whole data set: some 33,000 sequences, median “E-score (-0.5 to 0.5)” near -0.054, cut for the highest 2% near 0.35. This excerpt belongs to a sample that is enriched for the highest values.
These sequences were tested against T1, Stb5 (UniProt P38699) (assay: PBM E-score (8-mer binding enrichment) (E-score (-0.5 to 0.5)); higher = stronger / more preferred TF binding). Conditions: protein concentration: 200 nM; construct: GST-full length.
T1 sequence: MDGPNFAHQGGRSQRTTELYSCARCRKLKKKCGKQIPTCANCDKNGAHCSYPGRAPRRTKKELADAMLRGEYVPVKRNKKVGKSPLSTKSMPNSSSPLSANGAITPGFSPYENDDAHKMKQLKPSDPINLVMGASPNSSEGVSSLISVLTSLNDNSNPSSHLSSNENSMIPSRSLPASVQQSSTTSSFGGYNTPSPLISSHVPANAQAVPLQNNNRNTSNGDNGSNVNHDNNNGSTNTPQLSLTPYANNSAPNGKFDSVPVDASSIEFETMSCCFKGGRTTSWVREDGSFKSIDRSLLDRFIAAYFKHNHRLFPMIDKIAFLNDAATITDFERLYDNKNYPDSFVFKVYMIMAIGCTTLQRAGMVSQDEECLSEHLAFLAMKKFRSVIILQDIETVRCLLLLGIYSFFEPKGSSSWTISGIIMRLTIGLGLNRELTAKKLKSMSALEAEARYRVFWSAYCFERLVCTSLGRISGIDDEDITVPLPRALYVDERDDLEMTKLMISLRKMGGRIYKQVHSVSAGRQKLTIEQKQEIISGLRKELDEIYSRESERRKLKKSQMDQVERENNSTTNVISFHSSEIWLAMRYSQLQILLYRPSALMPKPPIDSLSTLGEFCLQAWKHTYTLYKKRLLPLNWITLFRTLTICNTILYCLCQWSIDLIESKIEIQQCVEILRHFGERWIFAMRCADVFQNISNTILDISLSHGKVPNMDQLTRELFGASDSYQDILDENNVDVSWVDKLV
Description: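 Universal 'all 10-mer' protein binding microarrays (Agilent AMADID 015681) probed with GST-tagged S. cerevisiae TFs (full-length or DBD) made by in vitro transcription/translation (PURExpress), about 100-200 nM. Bound TF was detected with fluorescent anti-GST. Each ungapped 8-mer (which stands for itself and its reverse complement) is scored by the PBM enrichment score (E-score), a modified Wilcoxon-Mann-Whitney statistic from -0.5 to +0.5, computed with the Universal PBM Analysis Suite. Scale: above 0.35 generally sequence-specific binding.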

Sequence	PBM E-score
AAGATCGC	-0.0115
ACGCCGCA	0.354
ATACACCC	0.254
ATCACCGA	0.433
AAGCTGAA	-0.152
CTAAAAGC	0.0851
ATTCGCAC	0.00083
AGGGAGAC	-0.0822
CATAGCGC	0.161
AGGGTTAA	-0.179
GTTCCCGA	0.235
AACCCGAC	0.347
CGTTAACC	0.0895
CGGAATTC	0.0284
CGCGGCGC	0.318
GTTGCAAC	0.183
CATCCCGA	0.1
GGGCGGTA	0.346
CCCGTCGC	0.25
CCCGAACC	0.144
CCGCGGCA	0.367
ACGGGCCG	0.194
GTCGGTGA	0.374
CGGGCGGC	0.308
AGCCATAC	-0.269

Sequence	PBM E-score
GAACCGAC	0.225
GCACCGGA	0.338
AACAGGCA	-0.186
TCCGTGAA	0.171
ACAGACCC	-0.00703
CTTCGGCA	0.209
TAAGCGGA	0.209
ACGCTCGC	-0.078
CCCTCCGA	0.0129
CGCTAAGC	0.0898
CAAGCGGC	0.379
CGCTATTA	0.357
CTGGTGCC	0.0505
CGCGTTCC	0.0249
ATAGCACG	-0.0126
AGCCGTTA	0.0306
CAGCTCCG	0.136
ACTACAGT	-0.24
AAAAAGAT	-0.291
ACTCTACG	-0.241
GTCTTCCA	-0.125
CCCACCGA	0.118
GGTCCGAA	0.328
CAGGCGAA	-0.257
TTATAGAA	-0.0532

Sequence	PBM E-score
CCGCCCCC	0.335
CCCGGGTA	0.101
ACCGGTAC	0.397
CACCGGGG	0.33
GTCATTGA	-0.109
CAAAGCCC	0.285
CATCGGAC	0.34
CGCCTGGA	-0.0581
GCACCGCC	0.377
GCCGATAA	0.313
AACCGACC	0.244
GGTATTAC	0.386
CGGACGTC	0.0917
AAACTCAC	-0.172
AATCAATT	-0.151
CCTTAATA	0.03
GGGGTGTA	0.178
ACGATTAT	0.0316
CACTCCGA	0.242
CCTTTGCG	0.03
GGTTGTCA	-0.0232
AAGAACAT	-0.0596
CACCGCTG	0.405
AACGTTGT	-0.107
CGCCTCGA	0.0565

Sequence	PBM E-score
AACGGGGT	0.373
CCCCGCCA	0.406
GACCGATC	0.323
GACCAATA	0.0169
CGGAAATC	0.0555
AAAACCCT	-0.074
GTCGGATA	0.371
AGGCGGGA	0.234
AAGAACTA	-0.0107
AGCAGTTA	-0.194
CCGTATCA	0.145
ATGCCGGC	0.301
ATGTCCTG	-0.0717
CGGTGAAA	0.41
GACGGACA	0.372
ACTTACCG	0.195
ACTCCGGG	0.327
CAGCCGCC	0.0327
TATACCGA	0.26
CGCGGTAC	0.34
CCCGGTGC	0.315
AGCTCCGA	0.405
AACACCAG	0.011
CGGTGCCC	0.27
CACCGAGG	0.23

Sequence	PBM E-score
ACGCTGCT	-0.0899
CGCGGTTA	0.37
AGTCTGGA	0.00288
AAGTTCTG	-0.231
CCAAGCAG	-0.122
CTCAGAAC	-0.191
ATGGGTGA	-0.12
ATTGTCCA	-0.191
CGTCGTAC	0.0941
ACGCCGAC	0.435
CGAGTTTC	-0.0887
CGTTACCA	-0.112
GCCGACGA	0.308
AGGCAGTA	-0.205
CCATGACG	0.0201
GCACCGAC	0.45
CGAGTTAC	-0.104
CCCTCTCA	-0.284
CACCGGCG	0.417
CGCTGATC	0.0743
TGGTACCA	-0.0919
CGTGTACA	-0.00441
CCGCCGAA	0.347
ATCCCCGC	0.453
GGTACCGA	0.286

Sequence	PBM E-score
ACCGCTCC	0.323
AGTTTCTG	-0.117
CCAGTGAG	-0.17
AGCGGGCC	0.23
AACTCCCG	0.248
GGGCAGTA	-0.0652
TAACAGTA	-0.227
ACCGGTAA	0.326
CGTCCGAC	0.281
CACACCTC	-0.0997
TGGTGACA	0.0421
ATAAGTCG	0.15
AAGCCCCC	0.00224
ATACACCG	0.402
AGGAACTA	0.0488
AAACTCTA	-0.134
ATCCGCTG	0.189
ACACCGGA	0.402
CCGTGAGC	0.196
AAACGGAT	0.197
CTAAGTCC	0.245
AAGTACCC	0.0204
AGTACCCA	-0.101
GCACAGAC	0.0491
ATGATGGC	-0.19

Sequence	PBM E-score
CGGCATGC	0.273
GGCGGGGA	0.366
GGCGGTAA	0.385
ACGGTACG	0.214
GCCCCCAC	0.0261
TGCCTCCA	-0.237
CACCGACC	0.418
ACTTTGGG	-0.0994
AAGGCCGA	0.46
AGTTGTAC	0.0567
AACCGGCG	0.313
ACACCGCG	0.444
TAGTGGCA	-0.0544
TGTGATAA	-0.171
CCGCCGCC	0.361
CACTGCCC	-0.0546
CCCAAGGA	-0.0196
AAATAGAT	0.104
AATACCGG	0.417
CAAGATGG	-0.13
AGGGAGCG	-0.0929
CAATTAAA	-0.00358

— the supplement of paper PMC3334620
